Experimental data published in PubChem BioAssay (NCATS).
Inconclusive results are not listed. Unmarked numbers belong to inactive results. Calls of active or inactive are those of the source. The call rests on the fitted dose curve; in most records, active means well fitted curve in the direction sought with a large enough effect; inconclusive means small, poorly fitted or top-dose-only effect, or another doubt; inactive means no such curve, though single readings can be large; an effect the other way counts as inactive or inconclusive.

Test system: not listed separately
Assay: Primary qHTS for inhibitors of La Crosse Virus (LACV) - induced cell death in SH-SY5Y cells (AID 1508616); further: potency means the concentration at half of the fitted maximal effect;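 on activity change: top concentration of the series differs between compounds; 0% = infected DMSO wells and 100% = uninfected DMSO wells; higher means more rescue of cells from virus-induced death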
Conditions: SH-SY5Y LACV cytopathicity rescue, ATP luminescence, 6 d; series mostly up to 9.63 µM; activity change: at the top concentration
Method in brief: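 SH-SY5Y cells (6000/well) plated 24 h, then given compounds by pin transfer and LACV at 0.01 MOI for 6 days at 37C. Viability measured by ATPLite luminescence, normalized to infected DMSO and uninfected DMSO.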

SMILES | activity change [%] | Potency
COc1ccc(CNC(=O)/C=C/c2ccc3[nH]cc(CCN(C)C)c3c2)cc1 | -3.28 | –
CN(C(=O)Cc1ccc(Cl)c(Cl)c1)C(CN1CCCC1)c1cccc(OCC(=O)O)c1 (stereo unspecified) | -4.07 | –
CCOC(=O)c1ncn2c1[C@@H]1CCCN1C(=O)c1cc(OC)ccc1-2 | -2.18 | –
CC(N)Cc1c[nH]c2ccc(OCc3cccs3)cc12 (stereo unspecified) | -9.04 | –
NC(CCCCCP(=O)(O)O)C(=O)O (stereo unspecified) | 7.14 | –
CCCN1CCc2cc(O)cc3c2[C@H]1Cc1ccc(O)c(O)c1-3 | – | 2000 nM (active)
NC(=O)CI | -1.07 | –
NC(C(=O)O)c1cc(=O)[nH]o1 (stereo unspecified) | -2.27 | –
C[N+]1(C)CCc2cc3c(cc2[C@H]1[C@@H]1OC(=O)c2c1ccc1c2OCO1)OCO3 | 10.8 | –
C=CCN1C[C@@H](C)N([C@H](c2ccc(C(=O)N(CC)CC)cc2)c2cccc(OC)c2)C[C@@H]1C | 30.6 | –
C[N+](C)(C)CC#CCOC(=O)Nc1cccc(Cl)c1 | 34 | –
CCCN(CCC)C1Cc2cc(OC)c(OC)cc2C1 | 65.8 | –
Cc1c2ccncc2c(C)c2c1[nH]c1ccccc12 | – | 1580 nM (active)
CC(N)Cc1c[nH]c2ccc(O)cc12 (stereo unspecified) | 3.78 | –
C[N+](C)(C)CCOC(=O)CBr | 22.1 | –
NC(=O)c1ccc(OCC(O)CN2CC=C(c3ccc(F)cc3)CC2)cc1 (stereo unspecified) | -9.09 | –
C[C@H](Cc1ccc2c(c1)OC(C(=O)O)(C(=O)O)O2)NC[C@H](O)c1cccc(Cl)c1 | -4.97 | –
C[N+]1(C)CCN(c2ccccc2)CC1 | 2.8 | –
C#CCN[C@H](C)Cc1ccccc1 | -12.3 | –

SMILES | activity change [%] | Potency
CN1CC[C@@]2(C)c3cc(O)ccc3N(C)C12 (stereo partly specified) | -18 | –
c1ccc2cc(CC3=NCCN3)ccc2c1 | -1.98 | –
CO[C@H]1CC=C2CCN3CCC4=C(CC(=O)OC4)[C@]23C1 | -10.5 | –
Clc1cc(I)cc(Cl)c1NC1=NCCN1 | 2.18 | –
CC12NC(Cc3ccccc31)c1ccccc12 (stereo unspecified) | 2.18 | –
CCCC[N+]1(C)C2CC(OC(=O)[C@H](CO)c3ccccc3)CC1C1OC12 (stereo partly specified) | 20.8 | –
CCCN(CCC)CCc1ccc(O)c(O)c1 | -22.2 | –
O=C1C=CC(=O)C=C1 | -13.9 | –
NCCc1ccc(S(=O)(=O)F)cc1 | 4.98 | –
N#CCCN | 15.4 | –
NC(=O)c1cc(N2CC2)c([N+](=O)[O-])cc1[N+](=O)[O-] | -16 | –
CN1CCc2cccc(Cl)c2CC1 | 50.2 | –
C[N+]1(C)CCOC(O)(c2ccc(-c3ccc(C4(O)C[N+](C)(C)CCO4)cc3)cc2)C1 (stereo unspecified) | 0.472 | –
NC(=O)COc1c(F)cc(SCCNS(=O)(=O)c2ccccc2)cc1F | 3.44 | –
NNC(N)=O | 27.5 | –
NC(N)=Nc1ccc2[nH]c3c(c2c1)C[C@@]1(O)[C@H]2Cc4ccc(O)c5c4[C@@]1(CCN2CC1CC1)[C@H]3O5 | -25.9 | –
CC(N)[C@H](O)c1ccc(O)c(O)c1 (stereo partly specified) | -3.42 | –
CP(=O)(O)C1=CCNCC1 | 35.2 | –
CN1CCc2cc(O)cc3c2[C@H]1Cc1ccc(O)c(O)c1-3 | – | 3980 nM (active)

Target: Calcium and integrin-binding protein 1 (Homo sapiens) (UniProt Q99828)
Sequence (Q99828 whole entry, looked up): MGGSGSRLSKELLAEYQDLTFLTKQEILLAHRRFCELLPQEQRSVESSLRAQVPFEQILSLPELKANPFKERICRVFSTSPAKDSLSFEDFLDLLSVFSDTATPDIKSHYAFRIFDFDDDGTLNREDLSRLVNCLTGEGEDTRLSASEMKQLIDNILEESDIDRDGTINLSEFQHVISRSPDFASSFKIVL
Assay: Validation qHTS for Identification of Calcium Integrin Binding protein 1 (CIB1) Competitor (AID 1508618); further: on the % scale 0 is the no-effect control and ±100 the full control effect
Conditions: CIB1-GST / FITC-alphaIIb peptide fluorescence polarization; series mostly up to 114 µM; activity change, negative = inhibition: at the top concentration
Method in brief: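 In this qHTS validation, the LOPAC set (up to 114 uM) was tested for blocking CIB1 binding to a fluorescein-tagged alphaIIb peptide, with FP detection at 480/540 nm.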

SMILES | activity change, negative = inhibition [%]
COc1ccc(CNC(=O)/C=C/c2ccc3[nH]cc(CCN(C)C)c3c2)cc1 | 13.8
CN(C(=O)Cc1ccc(Cl)c(Cl)c1)C(CN1CCCC1)c1cccc(OCC(=O)O)c1 (stereo unspecified) | 5.93
CCOC(=O)c1ncn2c1[C@@H]1CCCN1C(=O)c1cc(OC)ccc1-2 | 9.65
CC(N)Cc1c[nH]c2ccc(OCc3cccs3)cc12 (stereo unspecified) | 2.43
NC(CCCCCP(=O)(O)O)C(=O)O (stereo unspecified) | -4.23
CCCN1CCc2cc(O)cc3c2[C@H]1Cc1ccc(O)c(O)c1-3 | 1.07
NC(=O)CI | 4.77
NC(C(=O)O)c1cc(=O)[nH]o1 (stereo unspecified) | 3.45
C[N+]1(C)CCc2cc3c(cc2[C@H]1[C@@H]1OC(=O)c2c1ccc1c2OCO1)OCO3 | 9.2
C=CCN1C[C@@H](C)N([C@H](c2ccc(C(=O)N(CC)CC)cc2)c2cccc(OC)c2)C[C@@H]1C | 5.25
C[N+](C)(C)CC#CCOC(=O)Nc1cccc(Cl)c1 | 5.1
CCCN(CCC)C1Cc2cc(OC)c(OC)cc2C1 | 6.91
Cc1c2ccncc2c(C)c2c1[nH]c1ccccc12 | 7.65
CC(N)Cc1c[nH]c2ccc(O)cc12 (stereo unspecified) | 9.22
C[N+](C)(C)CCOC(=O)CBr | 8.39
NC(=O)c1ccc(OCC(O)CN2CC=C(c3ccc(F)cc3)CC2)cc1 (stereo unspecified) | -2.78
C[C@H](Cc1ccc2c(c1)OC(C(=O)O)(C(=O)O)O2)NC[C@H](O)c1cccc(Cl)c1 | 9.19
C[N+]1(C)CCN(c2ccccc2)CC1 | 8.9
C#CCN[C@H](C)Cc1ccccc1 | 8.58

SMILES | activity change, negative = inhibition [%]
CN1CC[C@@]2(C)c3cc(O)ccc3N(C)C12 (stereo partly specified) | -4.69
c1ccc2cc(CC3=NCCN3)ccc2c1 | 5.68
CO[C@H]1CC=C2CCN3CCC4=C(CC(=O)OC4)[C@]23C1 | 12.4
Clc1cc(I)cc(Cl)c1NC1=NCCN1 | 5.98
CC12NC(Cc3ccccc31)c1ccccc12 (stereo unspecified) | 1.41
CCCC[N+]1(C)C2CC(OC(=O)[C@H](CO)c3ccccc3)CC1C1OC12 (stereo partly specified) | 10.7
CCCN(CCC)CCc1ccc(O)c(O)c1 | 7.44
O=C1C=CC(=O)C=C1 | 8.04
NCCc1ccc(S(=O)(=O)F)cc1 | 7.96
N#CCCN | 9.37
NC(=O)c1cc(N2CC2)c([N+](=O)[O-])cc1[N+](=O)[O-] | 7.87
CN1CCc2cccc(Cl)c2CC1 | 8.04
C[N+]1(C)CCOC(O)(c2ccc(-c3ccc(C4(O)C[N+](C)(C)CCO4)cc3)cc2)C1 (stereo unspecified) | 2.84
NC(=O)COc1c(F)cc(SCCNS(=O)(=O)c2ccccc2)cc1F | 7.62
NNC(N)=O | 8.44
NC(N)=Nc1ccc2[nH]c3c(c2c1)C[C@@]1(O)[C@H]2Cc4ccc(O)c5c4[C@@]1(CCN2CC1CC1)[C@H]3O5 | 8.68
CC(N)[C@H](O)c1ccc(O)c(O)c1 (stereo partly specified) | 2.53
CP(=O)(O)C1=CCNCC1 | 9.78
CN1CCc2cc(O)cc3c2[C@H]1Cc1ccc(O)c(O)c1-3 | 14.5
